# RORg inh: blocks mouse ROR gamma transcriptional activity | AID 2551 | Potency, µM (top dose mostly 53.6 µM), for the others: top-dose activity change, negative = inhibition, usual class: inhibitors | hit rate 5.4% among 310,000 | P51450 | Drosophila S2 Gal4-RORgamma UAS-luciferase reporter, 20 h; also: nearly all actives have a fitted effect of over 60% in size
#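 Luciferase reporter read in Schneider cells carrying Gal4-RORγ (mouse) and UAS-Photinus luciferase; cells given compound 1 h before 700 uM copper sulfate induction, then incubated 20 h at ambient temperature.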
# ELG1 DNA repair: ELG1-dependent DNA repair inhibition. HEK293T ELG1-luciferase reporter, luminescence, 16 h; DNA damage induced by 5-fluorouridine. Potency, µM (doses to about 46.1 µM), for the others: at the highest dose activity change, negative = inhibition, actives largely listed as inhibitors. hit rate 2.3% among 330,000. AID 504467; also: nearly all actives have a fitted effect of over 55% in size
#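 Luminescence from the luciferase reporter, measured 30 min after ONE-Glo reagent at room temperature, was the read-out. Beforehand, 2,000 cells per well were exposed for 16 hr at 37 °C to 5-fluorouridine together with compound or vehicle.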
# DT40 TDP1 CPT: growth inhibition of DT40 Tdp1-/-;hTDP1 cells with camptothecin (screen for TDP1 inhibitors). chicken DT40 Tdp1-/-;hTDP1 cells + 20 nM CPT, ATP luminescence, 48 h. AID 686979. hit rate 12% among 420,000. Potency, µM (highest dose often 46.2 µM), inactives show at the highest dose activity change, negative = growth inhibition, usual class: inhibitors; also: nearly all actives have a fitted effect of over 55% in size
#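 Chicken DT40 Tdp1-/- cells complemented with human TDP1, 400 cells/well, exposed to compounds plus 20 nM camptothecin for at least 48 h at 37 C; viability read as ATP content by CellTiter-Glo luminescence.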
# 12-LOX inh: ALOX12 (human) lipoxygenase inhibition. P18054. purified 12hLO, xylenol orange hydroperoxide absorbance. hit rate 1.1% among 580,000. AID 1671190. Potency, µM (doses to about 108 µM), inactives show top-dose activity change, negative = inhibition, actives largely listed as inhibitors
# Target sequence (P18054 whole entry, looked up): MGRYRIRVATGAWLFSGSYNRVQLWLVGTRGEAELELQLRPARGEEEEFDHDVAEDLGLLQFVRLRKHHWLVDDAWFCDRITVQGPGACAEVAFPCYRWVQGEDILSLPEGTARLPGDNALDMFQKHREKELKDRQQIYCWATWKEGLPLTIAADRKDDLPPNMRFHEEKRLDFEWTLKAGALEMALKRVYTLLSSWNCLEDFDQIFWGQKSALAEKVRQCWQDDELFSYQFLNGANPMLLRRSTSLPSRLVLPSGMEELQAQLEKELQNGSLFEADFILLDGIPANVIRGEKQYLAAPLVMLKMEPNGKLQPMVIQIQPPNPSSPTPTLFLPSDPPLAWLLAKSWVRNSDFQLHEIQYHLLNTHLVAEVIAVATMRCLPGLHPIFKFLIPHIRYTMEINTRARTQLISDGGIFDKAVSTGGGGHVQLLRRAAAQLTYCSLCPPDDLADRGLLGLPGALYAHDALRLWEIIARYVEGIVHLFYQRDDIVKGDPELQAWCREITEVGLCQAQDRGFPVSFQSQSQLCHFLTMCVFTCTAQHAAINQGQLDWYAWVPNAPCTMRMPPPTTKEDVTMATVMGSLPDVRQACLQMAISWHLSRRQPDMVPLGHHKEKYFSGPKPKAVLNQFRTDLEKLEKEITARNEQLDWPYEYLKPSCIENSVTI
#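 Purified human 12hLO (150 nM final) in 25 mM Hepes, 0.01% Triton X-100, pH 7.0 was preincubated 15 min at room temperature with compound. Then 40 uM arachidonic acid was added, 30 min. Hydroperoxide was read by Fe-XO absorbance ratio 573/405 nm.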
# DT40 TDP1 no CPT: qHTS for Inhibitors of human tyrosyl-DNA phosphodiesterase 1 (TDP1): qHTS in cells in absence of CPT; AID 686978, 2013; Potency, µM (series often up to 46.2 µM), inactives show at the top dose activity change, negative = growth inhibition, usual class: inhibitors; DT40 Tdp1-/- hTDP1 cells, no CPT, ATP luminescence, 48 h; hit rate 15% among 420,000; also: nearly all actives have a fitted effect of over 55% in size
#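 DT40 Tdp1-/-;hTDP1 cells, no CPT (DMSO vehicle only), 400 cells/well; compounds pin-transferred; ≥48 hr, 37 °C; CellTiter-Glo 30 min RT dark, luminescence read.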
# Gal4-VP16 FLuc: inhibits Gal4-VP16 luciferase reporter, ROR gamma counter-screen | Drosophila S2 Gal4-VP16 UAS-luciferase, luminescence, 20 h | Potency, µM (doses to about 53.6 µM), without a hit: top-dose activity, negative = inhibition, actives largely listed as inhibitors | hit rate 3.5% among 310,000;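 also: Gal4-VP16 expression switched on by copper sulfate through the metallothionein promoter; nearly all actives have a fitted effect of over 50% in size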
# * hit, by the source's call; ? = inconclusive; nt = not tested or not shown; [ ] = another dose, or the depositor's remark. This is a sample that favours compounds with a hit; in the whole collection about 15% have one here. Calls follow the shape of the dose curve; as a rule, active = well fitted curve in the direction sought with a large enough effect; inconclusive = small, poorly fitted or top-dose-only effect, or another doubt; inactive = no such curve, though single readings can be large; an effect the other way counts as inactive or inconclusive. % is scaled to controls: 0 for no effect and ±100 for the full control effect; potency is read from the fitted curve at half-maximal effect.
SMILES,RORg inh,ELG1 DNA repair,DT40 TDP1 CPT,12-LOX inh,DT40 TDP1 no CPT,Gal4-VP16 FLuc
COc1ccc2c(c1)CCc1c(C(=O)Nc3c(C)nn(Cc4ccccc4)c3C)noc1-2,?,13µM*,9.2µM*,0%,9.2µM*,?
O=C(Cc1ccc([N+](=O)[O-])cc1)Nc1cc(C(F)(F)F)cc(C(F)(F)F)c1,?,?,4.1µM*,135%,6.5µM*,-17%
Cc1ccccc1-n1sc2cc(F)ccc2c1=O,3.2µM*,?,1.8µM*,?,2.6µM*,2.8µM*
COc1cccc(C(=O)N2c3cc(C)ccc3OCC2C(C)(C)C)c1 (configuration not stated),-11%,-2%,-3%,-8%,?,-1%
CC1=C(C(=O)N2CCOCC2)CC(CC(=O)NCCCCc2ccccc2)C(=O)N1Cc1ccc(F)cc1 (configuration not stated),nt,nt,-18%,-3%,?,nt
Cn1cccc1C(=O)N1CCC2(CC1)CCN(c1ccccn1)CC2,28%,nt,?,-2%[57.4 µM],15µM*,-6%
CC(C)(C)c1ccc(C(=O)Nc2ccc(Cl)cc2)cc1,3%,?,-12%,8%,-6%,-5%
C/C=N/NC(=O)CCCCC(=O)N/N=C/C,nt,nt,nt,17%,nt,nt
CCCCn1c(=O)[nH]c(=O)c2c1nc(-c1ccc(OCCC)c(OCC)c1)n2CCOC,-2%,6.5µM*,4%,11%,?,6%
O=C(Nc1ccccc1)C1C2CCC3C(CCC21)C3(Cl)Cl (configuration not stated),26%,-13%,-24%,57%,-8%,-4%
CC(C)(C)C(=O)NC(=S)NNC(=O)C(c1ccccc1)c1ccccc1,2.8µM*,-11%,4.6µM*,nt,3.7µM*,11µM*
Brc1ccccc1CN1CCN(Cc2c[nH]c3ccccc23)CC1,nt,nt,0.52µM*,?,1.5µM*,nt
COCCC1(NC(=O)C(C)c2ccccc2)CCN(S(C)(=O)=O)CC1 (configuration not stated),nt,nt,nt,43%,nt,nt
CCn1ccc(C(=O)NCc2cccnc2N(C)CCc2ccccn2)n1,nt,nt,nt,6%,nt,nt
CC(O)C(=O)N/N=C/c1cccc2ccccc12 (configuration not stated),-2%,?,14%,4%,?,9%
Cc1ccccc1CN1C(=O)c2ccccc2Sc2ccc(C(=O)NC3CCCC3)cc21,nt,nt,16µM*,?,?,nt
CC(C)(C)c1ccc(C(=O)Nc2ccc(C(=O)N3CCCC3)cc2)cc1,?,-7%,21µM*,-14%,23µM*,-11%
COc1cccc(CCC(=O)N2[C@@H]3CC[C@H]2CC(NC(=O)c2ccc(F)cc2)C3)c1 (some centres not stated),nt,nt,nt,41%,nt,nt
COc1ccc(Cc2nc3c4c(ncn3n2)Oc2c(ccc3ccccc23)C4c2ccc(OC)c(OC)c2)cc1 (configuration not stated),-2%,0%,-18%,-19%,?,10%
Cn1c(C(=O)c2ccccc2)nc2ccccc21,13%,?,2%,38%,1%,29%
CCOc1cc(C(=O)Nc2ccc(N3CCOCC3)cc2)cc(Br)c1OC,?,-14%,?,363%,26µM*,3%[10 µM]
COc1ccc([C@H]2CC(=O)C=C(c3ccc(Oc4ccccc4)cc3)C2)cc1OC,nt,?,10µM*,8%,23µM*,nt
Oc1cccc(CN2CCCC23CCN(c2ccc(C(F)(F)F)cn2)CC3)c1,nt,nt,nt,2%,nt,nt
CN(Cc1ccc(F)cc1)C(=O)C(Cc1ccccc1)NC(=O)c1ccccc1 (configuration not stated),nt,?,?,-25%,18µM*,nt
Cc1cc(C)cc(C(=O)N2CCC(Oc3ccc(C(=O)N(C)C)cn3)CC2)c1,nt,nt,nt,27%,nt,nt
SMILES,RORg inh,ELG1 DNA repair,DT40 TDP1 CPT,12-LOX inh,DT40 TDP1 no CPT,Gal4-VP16 FLuc
O=C(N/N=C/c1cccnc1)c1cc(-c2ccccc2Cl)nc2ccccc12,0%,-8%,?,99%,4.6µM*,2%
Cc1ccc2cc(C(=O)N3CCCC(C(=O)N4CCOCC4)C3)[nH]c2c1 (configuration not stated),nt,nt,nt,8%,nt,nt
CC(=O)N1c2ccc(S(=O)(=O)N3CCC(C(=O)Nc4cccc(F)c4)CC3)cc2CC1C (configuration not stated),11%,?,16µM*,-30%,?,?
CCOC(=O)c1c(C)oc2ccc(N(C(=O)Oc3ccccc3)S(=O)(=O)c3ccccc3)cc12,nt,nt,2%,-16%,-29%,nt
Cc1ccc(-c2nnc(N3CCCCC3)c3ccccc23)cc1S(=O)(=O)N(C)C,6%,-11%,23µM*,18%,?,18µM*
COC(=O)c1sccc1NC(=S)Nc1ccccc1,16µM*,14%,3%,-23%,-6%,?
COC(=O)C1=C(C)N(Cc2ccccc2)C(=NCc2ccc(OC)cc2)N[C@H]1c1cccc(F)c1,-36%,1%,15µM*,?,16µM*,-23%
C/C(=C/C(=O)O)C(=O)Nc1ccc(N2CCOCC2)cc1,nt,nt,nt,-12%,nt,nt
CCOc1ccc(NC(=O)N2CCc3cc(OC)c(OC)cc3C2CNC(=O)c2ccco2)cc1 (configuration not stated),nt,nt,nt,25%,nt,nt
N#Cc1ccc(CSc2ccc(S(=O)(=O)N3CCCCCC3)cn2)cc1,nt,?,?,-3%,29µM*,nt
COCCNC(=O)CSc1nc2cc3c(cc2c(=O)n1Cc1ccc(C(=O)NCCc2ccc(OC)c(OC)c2)cc1)OCO3,nt,nt,8.2µM*,-26%,21µM*,nt
CCCCCCNC(=O)OC12CN(C(=O)OC(C)C)N(C(=O)OC(C)C)CC1(O)CN(S(=O)(=O)c1ccc(C)cc1)C2 (configuration not stated),nt,nt,?,-24%,21µM*,nt
COc1ccc(NC(=O)N2CCc3c(sc4c3CCCC4)C2c2ccccc2OC)cc1 (configuration not stated),nt,nt,16µM*,-17%,13µM*,nt
CN1CC2(CCN(C(=O)C3CC3)CC2)CC1C(=O)N1CCOCC1 (configuration not stated),nt,nt,nt,56%,nt,nt
O=C(Nc1ccccc1)C1Sc2nnc(-c3ccccc3)n2NC12CCCCC2 (configuration not stated),nt,nt,nt,66%,nt,nt
Nc1ccc(/C=C/C(=O)c2cccs2)cc1,?,?,8%,?,?,-22%
Cc1ccc(C(C)NC(=S)NC2CCCCC2)cc1C (configuration not stated),2.5µM*,-20%,nt,?,nt,4µM*
CCN1CCc2c(sc(N)c2C#N)C1,2%,-3%,?,49%,23µM*,3%
COc1ccc(NC(=O)c2cc[n+]([O-])cc2)cc1,nt,nt,nt,33%,nt,nt
COc1ccc([N+](=O)[O-])cc1NC(=O)CSc1nc(C)cc(C)n1,?,5%,16µM*,0%,?,4%
COP(=O)(OC)c1nc(-c2ccc([N+](=O)[O-])cc2)oc1NCc1ccccc1,nt,nt,nt,-22%,nt,nt

# High-throughput results (PubChem)
